# PLAP activator = activates human placental alkaline phosphatase; purified PLAP enzyme, luminescent substrate read-out; active compounds read high; activation fold at 20 µM; 1.2% of 96,000 active; AID 696; in the data active means activation fold above about 2
# Target sequence (P05187 whole entry, looked up): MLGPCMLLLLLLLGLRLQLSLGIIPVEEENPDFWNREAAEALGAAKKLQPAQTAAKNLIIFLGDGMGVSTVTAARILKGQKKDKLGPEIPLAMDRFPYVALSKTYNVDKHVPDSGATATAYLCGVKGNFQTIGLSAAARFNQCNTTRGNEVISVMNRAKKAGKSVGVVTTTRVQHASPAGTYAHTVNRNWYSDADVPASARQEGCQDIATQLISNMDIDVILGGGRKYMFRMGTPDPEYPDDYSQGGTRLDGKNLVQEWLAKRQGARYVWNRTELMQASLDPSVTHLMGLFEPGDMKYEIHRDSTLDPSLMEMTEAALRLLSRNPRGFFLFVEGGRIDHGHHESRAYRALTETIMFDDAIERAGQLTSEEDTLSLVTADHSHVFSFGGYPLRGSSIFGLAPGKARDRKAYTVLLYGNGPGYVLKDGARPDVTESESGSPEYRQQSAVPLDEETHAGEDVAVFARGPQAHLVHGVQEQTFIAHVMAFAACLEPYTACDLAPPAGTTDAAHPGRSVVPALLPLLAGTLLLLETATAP
# F-actin modifier = cytoskeleton assembly modification | HUVEC TNFa F-actin phalloidin imaging, high content | inhibition, % at 2 µM | 0.18% of 91,000 active | AID 836;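 active means inhibition above the batch mean plus 3 SD and confirmed as a hit by visual image inspection, cut at about 30% in these data, passing the limit was not always enough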
# VCAM1 TNFa inh = reduces TNF alpha induced VCAM1 expression in HUVEC; HUVEC TNFa-induced VCAM-1 immunofluorescence, high-content imaging; inhibition, % at 2 µM; 0.48% of 95,000 active; AID 802;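 active means inhibition above the batch mean plus 3 SD, with images confirmed as a hit by eye, cut at about 37% in these data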;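 further: 0% = TNF-stimulated DMSO wells and 100% = unstimulated control wells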
# E-sel TNF inh = TNF alpha driven E-selectin expression inhibition. HUVEC TNFa-induced E-selectin immunofluorescence, high content. inhibition, % at 2 µM. 0.71% of 120,000 active;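 active means inhibition above the batch mean plus 3 SD, and confirmed as a hit on visual image review, cut at about 43% in these data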;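 further: 0% = TNF-stimulated DMSO wells and 100% = unstimulated control wells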
# TNFa cytotox = HUVEC cytotoxicity counter-screen, TNF alpha stimulated | AID 848 | cell count reduction, % at 2 µM | 0.17% of 93,000 active | HUVEC TNFalpha-stimulated, Hoechst cell count, imaging;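 active means cell count reduction exceeding the screen mean by over 5 SD, scaled to untreated wells per plate, cut at about 78% in these data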;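 further: cells counted after 24 h of TNF alpha exposure following the 1 h pretreatment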
# Active calls of the source: *; x = no result shown. Compounds with a hit are over-represented: about 2% of the library has one in this group of screens.
SMILES,PLAP activator,F-actin modifier,VCAM1 TNFa inh,E-sel TNF inh,TNFa cytotox
COc1cc(CN2CCN(c3ccc(C)cc3)CC2)cc([N+](=O)[O-])c1O,0.8,5,9,100*,-7
O=C(NC1CCCCC1)N(CCN1CCOCC1)Cc1cc2cc3c(cc2[nH]c1=O)OCCO3,1.5,33*,1,x,-45
Cc1ccc(NC(=S)NNC(=O)c2c([N+](=O)[O-])c(C)nn2C)cc1,2.5*,1,-3,-32,-13
O=S(=O)(Nc1ccccn1)c1ccc(Cl)c2ccccc12,x,x,x,82*,x
Cc1ccc(C)c(NC(=O)Cn2nc(C(F)(F)F)cc2C2CC2)c1,0.7,9,20,0,0
O=C(CCN1C(=O)/C(=C\c2ccccc2Cl)SC1=S)N1CCN(c2ccccc2)CC1,1.2,8,5,58*,5
O=C(CSc1nnc(-c2ccccc2F)n1C1CCCCC1)N1CCCC1,1.2,0,28,-42,-12
CCCCCCOc1ccc(N2C(=O)CC(SC(=NCC)NCC)C2=O)cc1 (centres undefined),x,x,x,5,x
O=C(NCC1CCCO1)/C(=C\c1ccc(Cl)cc1)NC(=O)c1ccccc1 (centres undefined),1,-4,11,-51,6
COc1ccccc1C1C(C#N)=C(N)Oc2cc(C)n(CCCn3ccnc3)c(=O)c21 (centres undefined),2*,4,-19,-16,-23
Clc1ccccc1CSc1ncccn1,0.9,-9,2,-3,-15
CCOC(=O)N1CCC(N2CCN(S(=O)(=O)c3ccc(NC(C)=O)cc3)CC2)CC1,1.6,-11,15,100*,-10
COc1cccc(OC)c1NC(=O)CN1CCC(NC(=O)c2cccc(F)c2)CC1,x,70*,100*,23,92*
CCn1cc(C(=O)Nc2nnc(C)s2)c(=O)c2cc(F)c(N3CCN(C(=O)c4ccco4)CC3)cc21,x,9,12,-18,-23
N=C1C(c2nc3ccccc3c(=O)[nH]2)=C(O)CN1c1ccccc1,2.2*,0,3,29,0
COc1ccccc1N(Cc1ccccc1)S(=O)(=O)c1cccc(C(=O)Nc2ccc(C(C)=O)cc2)c1,x,x,x,65*,x
COc1ccccc1NS(=O)(=O)c1cccc(C(=O)N/N=C(\C)c2ccc3c(c2)OCCO3)c1,x,x,x,21,x
Fc1ccc2[nH]c3c(N4CCN(C5CCCCC5)CC4)ncnc3c2c1,2.3*,x,x,15,x
CC1Cc2cc(/C(O)=C3/C(=O)C(=O)N(CCCn4ccnc4)C3c3ccco3)ccc2O1 (centres undefined),1.1,3,8,1,-17
Cc1cccc(-c2noc(CCCC(=O)N3CCOCC3)n2)c1,0.9,-22,14,-4,-7
Cc1ccc(NC(=O)CCn2c(=O)oc3ccccc32)cc1,1.1,35,9,x,-30
CCOC(=O)c1ccc(Nc2cc(C)nc3ncnn23)cc1,2*,6,5,x,-14
CC1(C)CC(NC(=O)c2ccccn2)CC(C)(C)N1O,x,x,x,-59,x
O=C(O)c1ccccc1CSc1ncn[nH]1,1.2,1,9,19,7
CCc1ccc(C(=O)COC(=O)c2ccc(-c3nnc(-c4ccccc4)o3)cc2)cc1,0.9,8,8,4,-18
SMILES,PLAP activator,F-actin modifier,VCAM1 TNFa inh,E-sel TNF inh,TNFa cytotox
CCOC(=O)C1CCCN(Cc2ccccc2C)C1 (centres undefined),0.9,x,x,x,x
CC(C)[C@H](NC(=O)NCc1ccco1)C(=O)O,0.9,-18,5,13,-18
CC(C)(C)NS(=O)(=O)c1ccc(Oc2ncc(C(F)(F)F)cc2Cl)cc1,0.9,61*,-2,23,-14
COc1ccc(OC)c(-n2c(-c3ccc(C)cc3)n[nH]c2=S)c1,0.9,-2,1,3,6
COc1ccccc1NC(=O)CCN1CCCCCC1,0.9,8,-6,x,12
CCn1c(COc2cc(C)ccc2C(C)C)nnc1SCC(=O)Nc1nccs1,x,x,x,-42,x
COc1ccccc1CNC(=O)COC(=O)c1n[nH]c2ccccc12,2.3*,-9,6,26,-4
COc1ccc(-c2nnc(SC(C)C(=O)Nc3ccc4c(c3)OCCO4)o2)cc1 (centres undefined),2.1*,11,5,8,-30
Cc1ccc(-n2nnc3c(SCC(=O)N4CCN(c5ccccc5)CC4)ncnc32)cc1,x,3,92*,7,-11
COc1ccc(CNC(=O)c2cc3c(s2)CS(=O)C3)cc1 (centres undefined),1.1,8,4,21,-38
O=C(CS(=O)(=O)c1ccccc1)N1CCCCCC1,0.9,10,5,4,-12
COCCN1C(=O)N(c2cccc(C)c2)C(=O)C1CC(=O)Nc1ccc(F)cc1 (centres undefined),1.6,-12,8,80*,-7

# Source: PubChem
